According to PMC7819943, “Rice protein-binding microarrays: a tool to detect cis-acting elements near promoter regions in rice”:
Whole data set: some 35,000 sequences, median “fluorescence intensity (a.u.)” near 10,000, cut for the highest 2% near 52,000. The full list was thinned out, with the highest values kept by preference.

What follows are sequences tested against T1, OsWOX13 (Oryza sativa, UniProt Q5QMM3 1-267) (assay: protein-binding microarray (RPBM); PBS, 2% BSA, 51.3 ng/ul salmon testes DNA, 50 uM zinc acetate, 200 nM TF, 25 C, 1 h; high values mean tight binding). Conditions: protein: recombinant; tags: N-terminal polyhistidine and DsRed monomer fusion (pET32a); label: CyDye5-dUTP incorporated in the synthesized complementary strand; 3' TTTTT single-stranded linker to array surface; dsDNA, one strand shown.
T1 sequence: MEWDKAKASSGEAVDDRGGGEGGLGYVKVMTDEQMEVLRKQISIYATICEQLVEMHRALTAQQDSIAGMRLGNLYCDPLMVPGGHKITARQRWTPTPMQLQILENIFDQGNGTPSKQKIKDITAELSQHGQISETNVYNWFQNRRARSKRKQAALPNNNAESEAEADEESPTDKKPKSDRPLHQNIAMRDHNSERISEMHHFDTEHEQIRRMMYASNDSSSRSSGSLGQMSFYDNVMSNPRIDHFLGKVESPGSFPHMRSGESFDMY
Method in brief: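 Transcription factors were each fused at the N-terminus to a polyhistidine tag plus DsRed and expressed in E. coli BL21-CodonPlus before Ni–NTA purification. Binding to a double-stranded custom Agilent array was carried out with 200 nM protein at 25 °C for 1 h in PBS, 2% BSA, salmon testes DNA and 50 µM zinc acetate. The binding signal is per-feature fluorescence intensity, in arbitrary units, on an Axon 4000B scanner.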
“CTTAACTTTAAATATATAATTTTATAATAATTTTACGTTGCGGAGTCACCTAGTGCAG” was tested, and the binding signal was 17500 fluorescence intensity (a.u.). With “TGTAAATATATTATGATTGTAGTATAACTTATATAGTATTCGGAGTCACCTAGTGCAG” the binding signal was 10900 fluorescence intensity (a.u.). For “CTCGTTAGATTTTGATCAATGATTAGTCCAAATTATACATCGGAGTCACCTAGTGCAG”, the binding signal was 15200 fluorescence intensity (a.u.). “AACAATTTGATCAAGAGTTGACCGAGATAATCCCACTTGCCGGAGTCACCTAGTGCAG” was tested, and the binding signal was 4370 fluorescence intensity (a.u.). For “GAATAATTATTACACAATGCTAATTAATTTCACAATATTGCGGAGTCACCTAGTGCAG”, the binding signal was 38800 fluorescence intensity (a.u.). In the case of “AAGCTATTAGATTGGCTATAGATGAATTGAAGTTAGTAGTCGGAGTCACCTAGTGCAG”, the binding signal was 26100 fluorescence intensity (a.u.). With “CCTGATTGGTTGTATTGCTTGAAGTAGACTATTGAGATTGCGGAGTCACCTAGTGCAG” the binding signal was 60200 fluorescence intensity (a.u.). With “AATTTAATTAATTATGACTTCAGCTTGGTAGGTTCAGTTGCGGAGTCACCTAGTGCAG” the binding signal was 53000 fluorescence intensity (a.u.). “AACTAAACATAATCTTTGAAAAGTTTGATTTTGAACACGGCGGAGTCACCTAGTGCAG” was tested, and the binding signal was 6770 fluorescence intensity (a.u.). For “TATAATTGACATGCAATTATAATAACGTGGGTTAAATATACGGAGTCACCTAGTGCAG”, the binding signal was 33800 fluorescence intensity (a.u.). With “AATGGAGATTGGATCTGATTGGTTGTTGTTGCTTGAGGATCGGAGTCACCTAGTGCAG” the binding signal was 62600 fluorescence intensity (a.u.). “TGCCACACAAATTTTGCAAAATTTGTGATATGCCACCTGACGGAGTCACCTAGTGCAG” was tested, and the binding signal was 6080 fluorescence intensity (a.u.). For “ACCAATATATATATACTAATTAAATTTGTGGAACTTGGATCGGAGTCACCTAGTGCAG”, the binding signal was 4420 fluorescence intensity (a.u.). For “TATAATTTAAATTTAACTAAATTAATGGTATTACAGATGTCGGAGTCACCTAGTGCAG”, the binding signal was 58500 fluorescence intensity (a.u.). “GTTTAAAGAAATTGATGAAAGAAAAGCTTCATTGTTGGCTCGGAGTCACCTAGTGCAG” was tested, and the binding signal was 6180 fluorescence intensity (a.u.). With “AGCTGCATATATTGATTGACAGGTGTACCGATTCCTTATGCGGAGTCACCTAGTGCAG” the binding signal was 54400 fluorescence intensity (a.u.). In the case of “AGGTGGCCCCATTAATTGATGATGAAATGCAAACCTAAATCGGAGTCACCTAGTGCAG”, the binding signal was 9480 fluorescence intensity (a.u.). “TTGCAAATAATTTGGAAAGGTAATATGAGCTACAGCTGTGCGGAGTCACCTAGTGCAG” was tested, and the binding signal was 7080 fluorescence intensity (a.u.). In the case of “TCGTAAAATTAATTGTAAATTGTAATATGATAACAAGGCCCGGAGTCACCTAGTGCAG”, the binding signal was 33100 fluorescence intensity (a.u.). With “TGTATTTAATTAGTTTGACAGAAACAAATTTGCTCAGTTACGGAGTCACCTAGTGCAG” the binding signal was 37100 fluorescence intensity (a.u.). In the case of “GAATCTATTGAGCCTAATTAATCCATGATTAGCCTATGTGCGGAGTCACCTAGTGCAG”, the binding signal was 7730 fluorescence intensity (a.u.). In the case of “TCGTGATGACAGTTTACTCTTTAAATGAGAGTAATTAACTCGGAGTCACCTAGTGCAG”, the binding signal was 17400 fluorescence intensity (a.u.). For “GATTAATTAATTATTATCCATTGTACACTTCGAAAATTGGCGGAGTCACCTAGTGCAG”, the binding signal was 60500 fluorescence intensity (a.u.). In the case of “CAAAATTATCTAATTGATGACTATTTCTAAATACACATCACGGAGTCACCTAGTGCAG”, the binding signal was 41800 fluorescence intensity (a.u.). In the case of “CTATAATTTGTAGATGATGTAGTATAATTATATTTAATCACGGAGTCACCTAGTGCAG”, the binding signal was 37300 fluorescence intensity (a.u.). In the case of “ATGATATAATTAATTAATTAGCGCGCGGTTCCACCTCCCGCGGAGTCACCTAGTGCAG”, the binding signal was 60200 fluorescence intensity (a.u.). In the case of “TCTAATTACTTATTAATTAATTGATTTAATTAAATTAATCCGGAGTCACCTAGTGCAG”, the binding signal was 40400 fluorescence intensity (a.u.). For “CGATCAATCTCTCTTTATTTATTTGCAGATCGATCAACCTCGGAGTCACCTAGTGCAG”, the binding signal was 5760 fluorescence intensity (a.u.). In the case of “CTGATTTAAATTGAAAGCAACCGTCTTTTGATTTGTGTAGCGGAGTCACCTAGTGCAG”, the binding signal was 57100 fluorescence intensity (a.u.). For “ATATTATTATATTATAATTATACTGTATTTATATCTGATACGGAGTCACCTAGTGCAG”, the binding signal was 9100 fluorescence intensity (a.u.). With “TTAGCGTCTAATTATAGGATTATTTATGATAATATTCGTCCGGAGTCACCTAGTGCAG” the binding signal was 5680 fluorescence intensity (a.u.). With “CCGTGCTCAACTACCCAATCACTCCAAATTAAGCTCGCATCGGAGTCACCTAGTGCAG” the binding signal was 3750 fluorescence intensity (a.u.). For “TTGATTGGGTCTGTGGTGGAACAGGACGATCATACATCACCGGAGTCACCTAGTGCAG”, the binding signal was 21000 fluorescence intensity (a.u.). In the case of “CATGGTCAATCTACTCGTTAACGTACATTCACGGTTATTTCGGAGTCACCTAGTGCAG”, the binding signal was 9160 fluorescence intensity (a.u.). “CTTCAATAATTAATTTATATTGTACTAATATGTTTGTAAACGGAGTCACCTAGTGCAG” was tested, and the binding signal was 17900 fluorescence intensity (a.u.). For “AGTCAATCAGTCAATCTGGACCGTCCACGGCAGAAGAAGTCGGAGTCACCTAGTGCAG”, the binding signal was 30700 fluorescence intensity (a.u.). “ATAAATAACTTTGATATAAATTGTTTGAATAAAACTAATGCGGAGTCACCTAGTGCAG” was tested, and the binding signal was 14300 fluorescence intensity (a.u.). With “TGATGATTTAACTGTGTTGCATGAATTCATTCCTATTTGACGGAGTCACCTAGTGCAG” the binding signal was 29500 fluorescence intensity (a.u.). For “ATGTTGATTGGAGTCTGATAACTTGTCACTGGATGACATGCGGAGTCACCTAGTGCAG”, the binding signal was 61700 fluorescence intensity (a.u.). “TTGTCCATCACAATTGCTAATTAACTAAGACACCCTTCCTCGGAGTCACCTAGTGCAG” was tested, and the binding signal was 21100 fluorescence intensity (a.u.). For “GTAAATTGATTTGTATATGGCCATTTCCAACCCAAAACACCGGAGTCACCTAGTGCAG”, the binding signal was 56300 fluorescence intensity (a.u.). With “ATAATCCCTTGCGATTTATATTGAATTAATAGTTCTTGTTCGGAGTCACCTAGTGCAG” the binding signal was 65000 fluorescence intensity (a.u.). “TCACGATTAATTATATCATCATTTTGTATCCTTTGATTTCCGGAGTCACCTAGTGCAG” was tested, and the binding signal was 25200 fluorescence intensity (a.u.). With “GCGGATTAATTACTACTGGGCTGGCATTCTGATCACTTTGCGGAGTCACCTAGTGCAG” the binding signal was 25400 fluorescence intensity (a.u.). For “AGTAGATTTTGACATGCTGTGTGTTAACAATGGGAGTAGACGGAGTCACCTAGTGCAG”, the binding signal was 3550 fluorescence intensity (a.u.). “GTCATCAATGATTCAGTGTTAACTACTCCATTTCTAGAAACGGAGTCACCTAGTGCAG” was tested, and the binding signal was 3880 fluorescence intensity (a.u.). In the case of “ATTAATTAATTAATTAATTAATTAATACTCCTCTCTTCCACGGAGTCACCTAGTGCAG”, the binding signal was 65500 fluorescence intensity (a.u.). “ATAGCTATATCAATCTAGAATTGGATTAGATATATCTCGACGGAGTCACCTAGTGCAG” was tested, and the binding signal was 6040 fluorescence intensity (a.u.). “CCTGGCTGATCGATAATTAATCCGTCCTCGCCGTCGCCATCGGAGTCACCTAGTGCAG” was tested, and the binding signal was 15400 fluorescence intensity (a.u.). For “GTGATAATTTAGTTACTAAACATGTTGTGAAACTTTATCTCGGAGTCACCTAGTGCAG”, the binding signal was 3720 fluorescence intensity (a.u.). In the case of “GAATACTGACAGTAAAGATGATTGCAGAATTAGCTCATAGCGGAGTCACCTAGTGCAG”, the binding signal was 19400 fluorescence intensity (a.u.). In the case of “TTATTTATCAGTCTGATTTTATATAATGTAATATTATGCACGGAGTCACCTAGTGCAG”, the binding signal was 3150 fluorescence intensity (a.u.). For “GTTATCATGATTTATATTCCCAAGGTTTGACTTAAACATTCGGAGTCACCTAGTGCAG”, the binding signal was 11400 fluorescence intensity (a.u.). “CACAGACACATTTGGTTAATTACATACCTTGTACACTTCACGGAGTCACCTAGTGCAG” was tested, and the binding signal was 6260 fluorescence intensity (a.u.).
